Results filed as inconclusive are left out. Activity calls are given as the source filed them. Rule for the calls: active = hit-call score of the fitted dose curve at least 0.9, where 1 is the maximum; inconclusive = response in the unintended direction; inactive = score below 0.9.
biological target: human Vitamin D Receptor (VDR), VDR (gene 7421) (UniProt P11473); assay: ATG_VDR_TRANS: Attagene TRANS-FACTORIAL HepG2 Assay for human Vitamin D Receptor (VDR) (AID 2283022)
Summary of the method: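 Multiplexed TRANS reporter in HepG2; 24 h treatment; reporter mRNA by RT-PCR plus capillary electrophoresis; upregulation scored relative to DMSO.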

Chain of human Vitamin D Receptor (VDR), VDR (gene 7421) (P11473 whole entry, looked up): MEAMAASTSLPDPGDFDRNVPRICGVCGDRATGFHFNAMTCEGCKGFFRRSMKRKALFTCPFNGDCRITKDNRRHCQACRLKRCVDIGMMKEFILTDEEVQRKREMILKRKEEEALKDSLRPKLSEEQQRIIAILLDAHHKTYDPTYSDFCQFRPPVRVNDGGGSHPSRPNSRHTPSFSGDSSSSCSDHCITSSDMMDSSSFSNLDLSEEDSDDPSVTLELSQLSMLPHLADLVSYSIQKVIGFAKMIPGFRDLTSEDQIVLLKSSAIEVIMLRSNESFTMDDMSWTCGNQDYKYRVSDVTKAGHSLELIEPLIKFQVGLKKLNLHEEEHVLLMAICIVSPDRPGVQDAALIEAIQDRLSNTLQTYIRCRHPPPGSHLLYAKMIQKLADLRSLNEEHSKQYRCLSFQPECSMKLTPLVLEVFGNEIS

outcome, inactive:
OCCOCCOCCOCCO, O=C(OCc1ccccc1)C(=O)OCc1ccccc1, CC(C)(C#N)c1cc(Cn2cncn2)cc(C(C)(C)C#N)c1, CC(C)(C)C(=O)c1ccccc1, CCN(CC)CCOC(=O)c1ccc(N)cc1, O=[N+]([O-])c1ccc(Nc2ccc(Nc3ccccc3)c(S(=O)(=O)O)c2)c([N+](=O)[O-])c1, O=C(O)c1snc(Cl)c1Cl, COc1cc2ncnc(Nc3cccc(Cl)c3)c2cc1OC, CCCCCCOC(=O)CCCCC, Cc1ccc(C(=O)c2cc(O)c(O)c([N+](=O)[O-])c2)cc1, CCCCOCCOCCOCCOCCO, C=C(C)C(=O)Nc1ccc(Cl)c(Cl)c1, COc1cc(C(C)(C)C)c(O)c(C(C)(C)C)c1, O=C(Oc1ccccc1)c1ccc(O)cc1, OC1C(O)C(O)C(O)C(O)C1O (stereo not given), CCC(C)CCCC(C)(C)O (stereo not given), Nc1ccc(S(=O)(=O)O)c(N)c1, O=C(O)COCCN1CCN(C(c2ccccc2)c2ccc(Cl)cc2)CC1 (stereo not given), CC(=O)c1c(C)cc(C(C)(C)C)cc1C, Nc1nc2ccc([N+](=O)[O-])cc2s1, CCN(CC)c1ccc2c(-c3ccccc3C(=O)O)c3ccc(=[N+](CC)CC)cc-3oc2c1, O=C1NC(=O)c2ccccc21, C=CC[N+](C)(C)CC=C, C=C(C)C(=O)O, COc1ccc(NC(=O)CC(C)=O)cc1

— PubChem BioAssay (EPA / NIEHS)
